# Measured values as given in article PMC12864922, “TDP-43 directly inhibits mRNA accumulation in neurites through modulation of mRNA stability”.
# Whole data set: some 9,900 sequences, median “r (bound/input frequency ratio)” near 0.7, cut for the highest 2% near 6.5. This is one part of a sample in which the highest values are shown more often than they occur.
# B1: ENSMUSG00000090935.506|Synj2bp|218:224 (ssRNA)
# RNA: GGGAGUUCUACAGUCCGACGAUCGCUUCGAUAUCCGCAUGCUAAAGCUCCAUAGAAGGCAAGACGCAUUCCACAUCUUGUCUUGACCAGCAGCACUCUGGAGGCCCAGUGUCUGCUACCCUUCUUGUAUCUGAUGGCAUGGGUAACAGCUCUGCCAUGGGCCUGCUUACUUCUAGUAUUCACCUCAGGGCUUGGAAAUUGGUUUUGAAAGGCUUUUAGACAUAGAAAGUAAAACUAAUGGCAAGGAGGAUAAAACACUGUACACACAUGUAUUGUUGAUCUAAAUAAAAAAUAUCAUUGGUAGCUCUUGCGGUCGCACUAGUGUGGAAUUCUCGGGUGUCAAGG
# B2: ENSMUSG00000032194.149|Kank2 (ssRNA)
# RNA: GGGAGUUCUACAGUCCGACGAUCGCUUCGAUAUCCGCAUGCUAGCAGAGGAGACUACUUCUAGAAAUACUUUCAGACCUACAGACAAAAAAGAAAAAAGGCCAUUCCGGAGUGACUCCCAGCAUCACAGCCCAGAACCUCCUCCUCAAAGGAGAGUAAACAGAGACUGUGAUACUGACCAAGUACAGGCGCUCGCUAUGAAGCCCAUAUGUUCCUGAUUAAGAGCUGGCUGGCCUCAGAGCACUCCCAGAACUAGCUUAAAGUGACAGGCUUUGCUGAAAUCCAAAGGGACAAAAGAGUAGUUCUCUUGCGGUCGCACUAGUGUGGAAUUCUCGGGUGUCAAGG
# B3: ENSMUSG00000022095.203|Fam160b2 (ssRNA)
# RNA: GGGAGUUCUACAGUCCGACGAUCGCUUCGAUAUCCGCAUGCUACACAGGUUGCCAGGAGGUGACAUGAAAGAGGAGGAAACUCCAUGACCUCUACAUCCCCCGCAGUCCUCCCAGCGGGGGAGGACUUCUCUGCUGCUCCGAAGAACAUCAUGCACUCCUGUGUGUGUGUGUGAGUGUGUGUGUGUGUGUGUGUGUGUGUGUGUGUGUAUGUGUGUGUAUAUGUGUGUGUGUGUGUGUAUGUGUGUGUGUGUGUGUGAGUGAGUGUGUGUGUGUGUGUGUGUGUGUGAGUGUGUGUGUAUAUGCUCUUGCGGUCGCACUAGUGUGGAAUUCUCGGGUGUCAAGG
# B4: ENSMUSG00000022095.204|Fam160b2 (ssRNA)
# RNA: GGGAGUUCUACAGUCCGACGAUCGCUUCGAUAUCCGCAUGCUAUUGCCAGGAGGUGACAUGAAAGAGGAGGAAACUCCAUGACCUCUACAUCCCCCGCAGUCCUCCCAGCGGGGGAGGACUUCUCUGCUGCUCCGAAGAACAUCAUGCACUCCUGUGUGUGUGUGUGAGUGUGUGUGUGUGUGUGUGUGUGUGUGUGUGUGUAUGUGUGUGUAUAUGUGUGUGUGUGUGUGUAUGUGUGUGUGUGUGUGUGAGUGAGUGUGUGUGUGUGUGUGUGUGUGUGAGUGUGUGUGUAUAUGUGUGUGCUCUUGCGGUCGCACUAGUGUGGAAUUCUCGGGUGUCAAGG
# B5: ENSMUSG00000022095.205|Fam160b2 (ssRNA)
# RNA: GGGAGUUCUACAGUCCGACGAUCGCUUCGAUAUCCGCAUGCUAGGAGGUGACAUGAAAGAGGAGGAAACUCCAUGACCUCUACAUCCCCCGCAGUCCUCCCAGCGGGGGAGGACUUCUCUGCUGCUCCGAAGAACAUCAUGCACUCCUGUGUGUGUGUGUGAGUGUGUGUGUGUGUGUGUGUGUGUGUGUGUGUGUAUGUGUGUGUAUAUGUGUGUGUGUGUGUGUAUGUGUGUGUGUGUGUGUGAGUGAGUGUGUGUGUGUGUGUGUGUGUGUGAGUGUGUGUGUAUAUGUGUGUGUGUGUGCUCUUGCGGUCGCACUAGUGUGGAAUUCUCGGGUGUCAAGG
# B6: ENSMUSG00000022095.206|Fam160b2 (ssRNA)
# RNA: GGGAGUUCUACAGUCCGACGAUCGCUUCGAUAUCCGCAUGCUAGACAUGAAAGAGGAGGAAACUCCAUGACCUCUACAUCCCCCGCAGUCCUCCCAGCGGGGGAGGACUUCUCUGCUGCUCCGAAGAACAUCAUGCACUCCUGUGUGUGUGUGUGAGUGUGUGUGUGUGUGUGUGUGUGUGUGUGUGUGUAUGUGUGUGUAUAUGUGUGUGUGUGUGUGUAUGUGUGUGUGUGUGUGUGAGUGAGUGUGUGUGUGUGUGUGUGUGUGUGAGUGUGUGUGUAUAUGUGUGUGUGUGUGUGAGAGCUCUUGCGGUCGCACUAGUGUGGAAUUCUCGGGUGUCAAGG
# B7: ENSMUSG00000042529.429|Kcnj12|20:25;182:186 (ssRNA)
# RNA: GGGAGUUCUACAGUCCGACGAUCGCUUCGAUAUCCGCAUGCUAAUGUCAGUGGCUUGGGUGCACACACGAGAGAGAGAGAGAGAGAGAGAGAGAGAGAGAGAGAGAGAGAGAGAGAGAGCUGCACAGGAUGAAGCAGCUGCCCUGAGCCCAUCUGGUGCUGUGCACCUGGUCCUUGUCCAGCCGAGGGCCUGGGGGCAGAAGAACACACCAUAGGGAGGCCCUUCAUACGGUGUCUGCCCUAUGUGAGGUCAUAGAAUGUUAAAUCUAUUUUAAACGGUGAAACUGGAGAAUUUUCAUGUUAUCUCUUGCGGUCGCACUAGUGUGGAAUUCUCGGGUGUCAAGG
# B8: ENSMUSG00000061578.155|Ksr2 (ssRNA)
# RNA: GGGAGUUCUACAGUCCGACGAUCGCUUCGAUAUCCGCAUGCUAUAUGCAUGAUGGGUUACAUGGGUGUGUGUGUGUGUGUAACUGUUUACAAUGGUCUCCCUGCCUCUCACGGGCUGUGUUCCAGGAGAAUGCACAUAGAGAGGUUCUGUGGUCUCUGCUGUCGCCUGGUGCUGAAUCCUGAGUGGUUUCCCCACUGAGGACCCUGUGACCCUGUGACCCUUGGCCCCUCCCUUAUUGUGCACACUCAGCACCCCAUCUUCCAAGCCUUUCUUCAUCCCCCACCUUCUUUUGGGAAGGGGUGGCUCUUGCGGUCGCACUAGUGUGGAAUUCUCGGGUGUCAAGG
# Biological target: TDP-43 (Homo sapiens, UniProt Q13148 1-414)
# Sequence (Q13148 whole entry): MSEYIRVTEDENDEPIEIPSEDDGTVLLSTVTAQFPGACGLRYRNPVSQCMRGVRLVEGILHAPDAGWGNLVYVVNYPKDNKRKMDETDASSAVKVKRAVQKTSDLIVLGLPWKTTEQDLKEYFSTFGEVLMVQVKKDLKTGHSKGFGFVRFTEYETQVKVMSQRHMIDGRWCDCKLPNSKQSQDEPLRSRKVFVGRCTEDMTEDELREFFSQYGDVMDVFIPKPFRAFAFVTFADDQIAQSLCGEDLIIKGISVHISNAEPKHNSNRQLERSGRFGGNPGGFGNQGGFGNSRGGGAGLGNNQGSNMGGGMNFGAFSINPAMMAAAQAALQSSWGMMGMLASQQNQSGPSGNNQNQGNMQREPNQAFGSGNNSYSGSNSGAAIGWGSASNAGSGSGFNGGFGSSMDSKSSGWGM
# Assay: RNA Bind-n-Seq with designed 260-mer pool; 25 mM Tris-HCl, 150 mM KCl, 3 mM MgCl2, BSA (printed 500 mg/mL), 20 units/mL SUPERase IN; pH not stated; 500 nM RNA pool, 1 h, 4 C; TDP-43 5, 50, 500 nM; high values mean tight binding
# Conditions: protein: recombinant; tags: SBP (GST cleaved off with PreScission; pGEX-GST-SBP)
# In short: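 Streptavidin beads captured recombinant SBP-tagged TDP-43 at 5, 50 or 500 nM, and the beads were incubated for 1 h at 4 °C with 500 nM of an in vitro-transcribed pool of 260-nt 3′ UTR oligos in 25 mM Tris-HCl, 150 mM KCl, 3 mM MgCl2, BSA and SUPERase IN. After washing, bound RNA was eluted with biotin, reverse transcribed, PCR-amplified and sequenced. Binding is reported as R, the mapped-read-normalized abundance of each oligo in the bound sample divided by its abundance in the input. Two independent protein batches served as duplicates.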
row,Binder,binding signal
1,B1,0.236 R (bound/input frequency ratio)
2,B2,0.573 R (bound/input frequency ratio)
3,B3,8.18 R (bound/input frequency ratio)
4,B4,7.95 R (bound/input frequency ratio)
5,B5,7.87 R (bound/input frequency ratio)
6,B6,3.86 R (bound/input frequency ratio)
7,B7,5.54 R (bound/input frequency ratio)
8,B8,1.09 R (bound/input frequency ratio)
